Measured values published in PubChem BioAssay (Tox21).
Records with an inconclusive call do not appear. Calls of active or inactive are those of the source. Unless noted, the call rests on the fitted dose curve; in most records, active means well fitted curve in the direction sought with a large enough effect in the repeat runs; inconclusive means weak or mixed curves; inactive means no such curve, though single readings can be large; an effect the other way counts as inactive or inconclusive.

Assays:
[1] = qHTS assay to identify small molecule antagonists of the estrogen related receptor (ERR) signaling pathway from Tox21 library - cell viability counter screen (AID 1224834); further: nearly all actives have a fitted effect of over 30% in size; further: potency means the concentration at half of the fitted maximal effect
Method in brief: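 Seeded ERR cells were rested 6 h at 37 C/5% CO2 before compounds, positive and negative controls or DMSO were added. Incubation continued for 17.5 h, and viability was then quantified by CellTiter-Fluor fluorescence.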

[2] = target: Luciferin 4-monooxygenase (Photinus pyralis) (UniProt P08659); assay: qHTS assay to identify small molecule inhibitors of firefly luciferase (AID 1224835); further: nearly all actives have a fitted effect of over 25% in size; further: potency means the concentration at half of the fitted maximal effect
Method in brief: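 Inhibition of purified Photinus luciferase is measured by luminescence. Substrate levels (D-luciferin, ATP) sit at their KM values. Each compound is tested in a concentration series.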

[3] = qHTS assay to identify small molecule agonists of the constitutive androstane receptor (CAR) signaling pathway - cell viability counter screen (AID 1224836); further: nearly all actives have a fitted effect of over 45% in size; further: potency means the concentration at half of the fitted maximal effect
Method in brief: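 23 h treatment, 37 C, 5% CO2. Cell line: HepG2 stably expressing hCAR with a CYP2B6-2.2kb construct. Co-treatment: PK11195, 0.75 uM final. Read-out: CellTiter-Fluor fluorescence intensity.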

[4] = qHTS assay to identify small molecule antagonists of the constitutive androstane receptor (CAR) signaling pathway - cell viability counter screen (AID 1224837); further: nearly all actives have a fitted effect of over 45% in size; further: potency means the concentration at half of the fitted maximal effect
Method in brief: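 To flag cytotoxic false antagonists, HepG2 hCAR/CYP2B6-2.2kb cells were treated 23 hr with 15-concentration compound series and 50 nM CITCO at 37 C/5% CO2; CellTiter-Fluor fluorescence was the measured end point.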

[5] = target: Nuclear receptor subfamily 1 group I member 3 (Homo sapiens) (UniProt Q14994); assay: qHTS assay to identify small molecule antagonists of the constitutive androstane receptor (CAR) signaling pathway (AID 1224838);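 further: HepG2 cells stably expressing hCAR with CYP2B6 luciferase reporter stimulated by CITCO; nearly all actives have a fitted effect of over 40% in size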; further: potency means the concentration at half of the fitted maximal effect
Method in brief: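 Human hepatoma HepG2 cells expressing hCAR and a CYP2B6 promoter (2.2 kb) luciferase construct; compound titration (15 points) with 50 nM CITCO final, 24 h at 37 C/5% CO2; luminescence via ONE-Glo after 30 min at room temperature.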

[6] = target: Nuclear receptor subfamily 1 group I member 3 (Homo sapiens) (UniProt Q14994); assay: qHTS assay to identify small molecule agonists of the constitutive androstane receptor (CAR) signaling pathway (AID 1224839); further: nearly all actives have a fitted effect of over 15% in size; further: potency means the concentration at half of the fitted maximal effect;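 on activation: HepG2 cells stably carrying human CAR and a CYP2B6 luciferase reporter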
Method in brief: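 Compounds tested at 15 concentrations on HepG2 cells stably harbouring hCAR and CYP2B6-2.2kb reporter constructs, co-treated with PK11195 (0.75 uM final), 24 h at 37 C; luminescent reporter signal quantified.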

[7] = qHTS assay to identify small molecule antagonists of the estrogen related receptor signaling pathway with the pleiotropic PPARgamma coactivator (PGC) from Tox21 10K library - cell viability counter screen (AID 1224840; active means well fitted cell-killing curve with a large enough effect in the repeat runs, not every such curve was filed as active; further: nearly all actives have a fitted effect of over 40% in size; further: potency means the concentration at half of the fitted maximal effect)
Method in brief: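 Seeded PGC/ERR cells (2,000/well, 6 h, 37 C/5% CO2) get compound by pin tool; 17.5 h incubation at 37 C; CellTiter-Fluor added, 30 min, fluorescence measured.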

[8] = qHTS assay to identify small molecule antagonists of the estrogen related receptor signaling pathway with the pleiotropic PPARgamma coactivator (PGC) from Tox21 10K library (AID 1224841; call rule not given here; further: actives are mostly falling curves and most rising ones were filed inactive; nearly all actives have a fitted effect of over 50% in size; further: potency means the concentration at half of the fitted maximal effect)
Method in brief: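 Test chemicals dissolved in DMSO were applied to pre-incubated (6 h) PGC/ERR cells at 2,000 cells/well for an 18 h, 37 C treatment; reporter luminescence was then read using One-Glo.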

[9] = qHTS assay to identify small molecule agonists of the estrogen related receptor signaling pathway with the pleiotropic PPARgamma coactivator (PGC) from Tox21 10K library (AID 1224842); further: nearly all actives have a fitted effect of over 15% in size
Method in brief: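 Luminescence from One-Glo (30 min, room temperature) measured after PGC/ERR cells had 18 h at 37 C with pinned compound (23 nL in DMSO). Cells had been seeded at 2,000 per well and pre-incubated 6 h.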

[10] = target: Thyrotropin receptor (Homo sapiens) (UniProt P16473); assay: qHTS assay to identify small molecule agonists of the thyroid stimulating hormone receptor (TSHR) signaling pathway (AID 1224843; calls by dose curve; further: nearly all actives have a fitted effect of over 45% in size)
Method in brief: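 Agonist activity read as cAMP rise via d2/cryptate HTRF competition, 1 h room-temperature detection, in HEK293 cells expressing TSHR. Fifteen-point titrations, each run in triplicate, with a 30 min room-temperature incubation beforehand.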

[11] = qHTS assay to identify small molecule agonists of the hypoxia (HIF-1) signaling pathway - cell viability counter screen (AID 1224844; calls by dose curve; further: nearly all actives have a fitted effect of over 50% in size)
Method in brief: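 HRE-bla ME-180; 0.5% dFBS; cpd 17 h, 37C, 5% CO2; CellTiter-Glo lum., 30 min RT, post-FRET read, same wells.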

[12] = qHTS assay to identify small molecule agonists of H2AX (AID 1224845; active means well fitted activation curve with a large enough effect in the signal ratio in the repeat runs, not every such curve was filed as active; the % refers to the signal ratio)
Method in brief: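 Phospho-H2AX Ser139 measured by HTRF (ex 320 nm; em 665 and 620 nm) after 24 hr antibody incubation. Compounds, 15 concentrations, 0.76% DMSO, were applied to CHO-K1 cells for 3hr at 37C before lysis.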

[13] = qHTS assay to identify small molecule agonists of the hypoxia (HIF-1) signaling pathway (AID 1224846; active means well fitted activation curve with a large enough effect in the signal ratio in the repeat runs, not every such curve was filed as active; the % refers to the signal ratio)
Method in brief: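 Reporter induction in HRE-bla ME-180 cells is taken as agonism: cells sit 5 hrs after plating, receive compounds or DMSO only, incubate 17 hrs at 37C under 5% CO2, and are loaded with CCF4-AM for beta-lactamase FRET measurement.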

[14] = qHTS assay to identify small molecule agonists of H2AX - cell viability counter screen (AID 1224847; calls by dose curve; further: nearly all actives have a fitted effect of over 30% in size; further: potency means the concentration at half of the fitted maximal effect)
Method in brief: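 Compounds tested at 15 concentrations were incubated 3 hr at 37C with wild-type CHO-K1 cells; cellular ATP-based luminescence (CellTiter-Glo) indicated viability.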

[15] = qHTS assay to identify small molecule antagonists of the estrogen related receptor (ERR) signaling pathway from Tox21 library (AID 1224848); further: nearly all actives have a fitted effect of over 50% in size; further: potency means the concentration at half of the fitted maximal effect
Method in brief: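 Luciferase luminescence (ONE-Glo, 30 min room temperature) was the read-out. Cells of the NTP-supplied ERR line, 2,000 per well, were given 6 h at 37 C before compound addition in DMSO and 18 h exposure at 37 C.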

[16] = qHTS assay to identify small molecule agonists of the estrogen related receptor (ERR) signaling pathway from Tox21 library (AID 1224849; calls by dose curve; further: nearly all actives have a fitted effect of over 15% in size); conditions: ERR reporter cell line, ONE-Glo luciferase, 18 h; at 92.4 µM (top of the series) unless noted
Method in brief: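 Tox21 compounds tested for ERR agonism in an NTP reporter cell line: 18 h treatment at 37 C, then ONE-Glo luminescence.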

[17] = qHTS RealTime-Glo MT Cell Viability Assay in HepG2 cells - 24 hour (AID 1224867); further: nearly all actives have a fitted effect of over 50% in size
Method in brief: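 Compound treatment began 5 h after plating HepG2 cells (600/well) with NanoLuc luciferase and prosubstrate. Plates stayed at 37 C for 40 h; luminescence was captured at six time points, 0 h through 40 h.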

[18] = qHTS RealTime-Glo MT Cell Viability Assay in HEK293 cells - 32 hour (AID 1224868)
Method in brief: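 Quantitative high-throughput screen of the Tox21 10K library in HEK293: cells and RealTime-Glo reagents plated together, compound added at 5 h, luminescence monitored through 40 h at 37 C.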

[19] = A CellTox Green Cytotoxicity Assay to monitor cytotoxicity in HEK293 cells - 0 hour (AID 1224869); further: nearly all actives have a fitted effect of over 50% in size
Method in brief: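 Tox21 screen in HEK293: membrane-impermeant cyanine dye fluoresces on binding dead-cell DNA; compound pinned 5 h post-seeding, plates held at 37 C, signal read repeatedly through 40 h.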

[20] = qHTS assay to identify small molecule agonists of the estrogen related receptor signaling pathway with the pleiotropic PPARgamma coactivator (PGC) (AID 1224823)
Method in brief: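 Compounds dissolved in DMSO are added by pin tool to PGC/ERR cells that have settled for 6 h, and incubation continues 18 h at 37 C. Reporter output is measured as One-Glo luminescence.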
On the % scale 0 is the no-effect control and ±100 the full control effect.

Sequence of Thyrotropin receptor (Homo sapiens) (P16473 whole entry, looked up): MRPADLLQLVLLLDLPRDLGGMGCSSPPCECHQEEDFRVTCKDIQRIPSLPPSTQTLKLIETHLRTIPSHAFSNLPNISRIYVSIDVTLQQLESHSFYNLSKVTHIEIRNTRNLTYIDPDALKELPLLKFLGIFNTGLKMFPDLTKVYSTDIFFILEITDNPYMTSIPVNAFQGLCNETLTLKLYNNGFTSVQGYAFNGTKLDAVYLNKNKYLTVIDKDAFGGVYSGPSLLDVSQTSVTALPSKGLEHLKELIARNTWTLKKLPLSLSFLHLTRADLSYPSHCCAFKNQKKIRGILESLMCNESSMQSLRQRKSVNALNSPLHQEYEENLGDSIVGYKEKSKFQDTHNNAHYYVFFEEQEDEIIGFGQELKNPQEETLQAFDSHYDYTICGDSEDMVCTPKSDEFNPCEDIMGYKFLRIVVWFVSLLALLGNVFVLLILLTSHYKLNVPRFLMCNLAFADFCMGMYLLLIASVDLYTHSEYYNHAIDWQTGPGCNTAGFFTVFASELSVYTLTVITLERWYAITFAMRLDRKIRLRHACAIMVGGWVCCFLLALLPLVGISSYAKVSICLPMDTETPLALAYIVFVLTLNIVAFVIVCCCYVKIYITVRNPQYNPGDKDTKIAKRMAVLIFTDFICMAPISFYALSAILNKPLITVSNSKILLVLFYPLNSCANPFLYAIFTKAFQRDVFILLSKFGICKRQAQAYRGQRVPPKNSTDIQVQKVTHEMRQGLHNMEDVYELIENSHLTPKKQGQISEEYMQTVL
Sequence of Nuclear receptor subfamily 1 group I member 3 (Homo sapiens) (Q14994 whole entry, looked up): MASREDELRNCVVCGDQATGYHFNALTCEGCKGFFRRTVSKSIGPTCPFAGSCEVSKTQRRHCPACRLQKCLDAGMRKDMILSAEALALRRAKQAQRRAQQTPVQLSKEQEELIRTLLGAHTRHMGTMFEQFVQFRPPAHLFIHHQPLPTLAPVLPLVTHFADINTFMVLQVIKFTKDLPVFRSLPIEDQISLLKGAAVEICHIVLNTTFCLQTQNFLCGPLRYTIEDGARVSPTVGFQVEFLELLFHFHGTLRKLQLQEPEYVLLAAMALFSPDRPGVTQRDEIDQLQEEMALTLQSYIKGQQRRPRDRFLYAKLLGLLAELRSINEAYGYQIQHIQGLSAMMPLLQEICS
Sequence of Luciferin 4-monooxygenase (Photinus pyralis) (P08659 whole entry, looked up): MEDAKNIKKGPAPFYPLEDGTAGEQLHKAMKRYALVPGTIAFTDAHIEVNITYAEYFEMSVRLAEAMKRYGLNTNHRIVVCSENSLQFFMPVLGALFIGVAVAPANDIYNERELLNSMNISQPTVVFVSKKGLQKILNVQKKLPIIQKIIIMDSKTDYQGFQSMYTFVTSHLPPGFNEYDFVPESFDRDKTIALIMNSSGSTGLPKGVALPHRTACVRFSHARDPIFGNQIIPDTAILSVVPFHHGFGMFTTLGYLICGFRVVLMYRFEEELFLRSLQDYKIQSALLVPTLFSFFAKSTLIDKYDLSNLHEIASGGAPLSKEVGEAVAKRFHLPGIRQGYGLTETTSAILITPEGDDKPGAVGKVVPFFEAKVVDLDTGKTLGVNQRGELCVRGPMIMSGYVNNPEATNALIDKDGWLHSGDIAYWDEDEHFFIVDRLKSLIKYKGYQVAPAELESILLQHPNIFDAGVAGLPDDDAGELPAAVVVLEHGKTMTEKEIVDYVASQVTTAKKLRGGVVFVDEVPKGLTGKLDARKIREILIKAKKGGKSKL

COC1CCC=CO1 (stereo unspecified)
inactive: Potency [1] | Potency [2] | Potency [3] | Potency [4] | Potency [5] | Potency [6] | Potency [7] | Potency [8] | Potency [9] | Potency [10] | Potency [11] | Potency [12] | outcome [13] | Potency [14] | Potency [15] | activity change, positive = activation [16] 5.99% | Potency [17] | Potency [18] | Potency [19]

CC(CO)(CO)C(=O)O
inactive: Potency [1] | Potency [2] | Potency [3] | Potency [4] | Potency [5] | Potency [6] | Potency [7] | Potency [8] | Potency [9] | Potency [11] | Potency [12] | outcome [13] | Potency [14] | Potency [15] | activity change, positive = activation [16] -0.0649% | Potency [17] | Potency [18] | Potency [19]

O=NN(CCCl)C(=O)NCCCl
inactive: outcome [20] | Potency [1] | Potency [2] | Potency [3] | Potency [4] | Potency [5] | Potency [7] | Potency [8] | Potency [9] | Potency [10] | Potency [11] | Potency [12] | Potency [14] | Potency [15] | activity change, positive = activation [16] 2.54% [at 42.5 µM] | Potency [17] | Potency [18] | Potency [19]

CC(C)CC(O)CC(C)C
inactive: Potency [1] | Potency [2] | Potency [3] | Potency [4] | Potency [5] | Potency [6] | Potency [7] | Potency [8] | Potency [9] | Potency [10] | Potency [11] | Potency [12] | outcome [13] | Potency [14] | Potency [15] | Potency [17] | Potency [18] | Potency [19]

C=Cc1ccc(OC(C)=O)cc1
inactive: Potency [1] | Potency [2] | Potency [3] | Potency [4] | Potency [5] | Potency [6] | Potency [7] | Potency [8] | Potency [9] | Potency [10] | Potency [11] | Potency [12] | outcome [13] | Potency [14] | Potency [15] | activity change, positive = activation [16] 12.7% | Potency [17] | Potency [18] | Potency [19]

CC(=O)N[C@@H](Cc1ccc(O)cc1)C(=O)O
inactive: Potency [1] | Potency [2] | Potency [3] | Potency [4] | Potency [5] | Potency [6] | Potency [7] | Potency [8] | Potency [9] | Potency [10] | Potency [11] | Potency [12] | Potency [14] | Potency [15] | activity change, positive = activation [16] 1.4% [at 42.5 µM] | Potency [17] | Potency [18] | Potency [19]

CCCCCCCCCCCCCC(=O)OCC(O)CO (stereo unspecified)
inactive: Potency [1] | Potency [2] | Potency [3] | Potency [4] | Potency [5] | Potency [6] | Potency [7] | Potency [8] | Potency [9] | Potency [10] | Potency [11] | Potency [12] | outcome [13] | Potency [14] | Potency [15] | activity change, positive = activation [16] 1.85% | Potency [17] | Potency [18] | Potency [19]

SCCc1cnccn1
inactive: Potency [1] | Potency [2] | Potency [3] | Potency [4] | Potency [5] | Potency [6] | Potency [7] | Potency [8] | Potency [9] | Potency [10] | Potency [11] | Potency [12] | outcome [13] | Potency [14] | activity change, positive = activation [16] -18.7% | Potency [17] | Potency [18] | Potency [19]

C1CCCCC1
inactive: Potency [1] | Potency [2] | Potency [3] | Potency [4] | Potency [5] | Potency [6] | Potency [7] | Potency [8] | Potency [9] | Potency [11] | Potency [12] | outcome [13] | Potency [14] | Potency [15] | Potency [17] | Potency [18] | Potency [19]

CCC1CCC(CCC(=O)O)C1 (stereo unspecified)
inactive: Potency [1] | Potency [2] | Potency [3] | Potency [4] | Potency [5] | Potency [6] | Potency [7] | Potency [8] | Potency [9] | Potency [11] | Potency [12] | outcome [13] | Potency [14] | Potency [15] | Potency [17] | Potency [18] | Potency [19]

CCN(CC)CC(=O)Nc1c(C)cccc1C(=O)OC
active: Potency [6] 23.7 µM
inactive: Potency [1] | Potency [2] | Potency [3] | Potency [4] | Potency [5] | Potency [7] | Potency [10] | Potency [11] | Potency [12] | outcome [13] | Potency [14] | Potency [17] | Potency [18] | Potency [19]

CC(C)(O)c1coc(S(=O)(=O)NC(=O)Nc2c3c(cc4c2CCC4)CCC3)c1
inactive: Potency [1] | Potency [2] | Potency [3] | Potency [4] | Potency [5] | Potency [6] | Potency [7] | Potency [10] | Potency [11] | Potency [12] | outcome [13] | Potency [14] | Potency [17] | Potency [18] | Potency [19]

Nc1ccn([C@H]2CS[C@@H](CO)O2)c(=O)n1
inactive: Potency [1] | Potency [2] | Potency [3] | Potency [4] | Potency [5] | Potency [6] | Potency [7] | Potency [10] | Potency [11] | Potency [12] | outcome [13] | Potency [14] | Potency [17] | Potency [18] | Potency [19]

CCN(Cc1cccc(S(=O)(=O)O)c1)c1ccc(C(=C2C=CC(=[N+](CC)Cc3cccc(S(=O)(=O)O)c3)C=C2)c2ccc(O)cc2S(=O)(=O)[O-])cc1
active: Potency [1] 16.6 µM | Potency [2] 10.8 µM | Potency [3] 16.6 µM | Potency [4] 29.5 µM | Potency [5] 11.7 µM | Potency [7] 33.1 µM | Potency [8] 16.6 µM | Potency [14] 19.4 µM | Potency [15] 16.6 µM
inactive: Potency [6] | Potency [9] | outcome [13] | Potency [17] | Potency [18] | Potency [19]

Cc1ccc(NC(=O)N(C)C)cc1NC(=O)N(C)C
inactive: Potency [1] | Potency [2] | Potency [3] | Potency [4] | Potency [5] | Potency [6] | Potency [7] | Potency [10] | Potency [11] | Potency [12] | outcome [13] | Potency [14] | Potency [17] | Potency [18] | Potency [19]
